# Reference: PubChem BioAssay (NCI)
# The panel holds about 83,000 compounds, 20% with a hit somewhere; the sample as a whole holds those more often.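 Testing used 96-well plates and a 48-hour single-concentration exposure. Example: -40 means 40% of the starting cells died.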 Values without a mark were called inactive. Activity calls are given as the source filed them. How the source made its calls: active means growth percent below 10; inactive means the rest.
# System: COLO 205 colon
# Assay: NCI-60 one-dose screen, 48 h (100 = growth as untreated, 0 = no growth, -100 = all killed)
# Conditions: 10 µM unless noted
row,Compound,growth
1,COc1ccccc1N1CCN(CCCOc2ccc(C(=O)/C=C3/C(=O)Nc4ccccc43)cc2)CC1,65.5%
2,CCC[S@](=O)c1ccc2nc(NC(=O)OC)[nH]c2c1,100%
3,FC(F)(F)c1ccc2c(Nc3cccc(C4CC(c5ccccc5)=NN4c4ccc(Cl)cc4)c3)ccnc2c1 (configuration not stated),58.1%
4,COc1cc(NC(=O)c2cc(O)c(C/C=C(\C)CCC=C(C)C)c(O)c2)cc2c1O[C@]1(C)CC[C@@H](O)C(C)(C)[C@H]1C2,-22.3% (active)
5,CCOC(=O)c1c(C)nc2c(c1N)/C(=C/c1cccs1)C(=O)N2Cc1ccccc1,61.3%
6,CS(=O)(=O)O[C@@H]1C(=O)N(c2cc3c4ccccc4ccc3c3ccccc23)[C@H]1c1ccc(F)cn1,48.4%
7,Cc1cccc(NC(=O)c2sc3nc4c(cc3c2N)CN(Cc2ccccc2)CC4)c1C,-0.373% (active)
8,C#Cc1ccccc1NC(=O)c1sc2nc3c(cc2c1N)CCCCC3,105%
9,C=CCn1c(SCC(=O)Nc2ccc(C(=O)/C=C/c3ccc(Cl)cc3)cc2)nnc1-c1cc(OC)c(OC)c(OC)c1,110%
10,Oc1ccccc1-c1nc2c3ccccc3c3ccccc3c2o1,85.7%
11,COc1ccc(-c2cc(-c3nnc(SCC(=O)Nc4ccc(/C(C)=N\O)cc4)o3)c3ccccc3n2)cc1,118%
12,NC(N)=NC(N)=Nc1cc2ccccc2c2ccccc12,-59% (active)
13,O=C1Nc2ccc(Cl)cc2/C1=N/c1nc(-c2ccc(Cl)cc2)cs1,-51.6% (active)
14,c1ccc(Sc2ncccn2)nc1,116%
15,COc1cc2c(Nc3ccc(NC(=O)Nc4ccc(Cl)c(C(F)(F)F)c4)c(Cl)c3)ncnc2cc1OCCCN1CCN(C)CC1,-43.2% (active)
16,CC(C)C1=C[C@@]23CC[C@H]4[C@](C)(COCCC#N)CCC[C@]4(C)[C@H]2C[C@@H]1[C@@H]1[C@H]3[C@@H](OCCC#N)CC[C@@H]1OCCC#N,17.4%
17,COc1cc2nc3c(=O)n(CCN(C)C)cnn3c(=O)c2cc1OC,102%
18,Cc1nccc2c3ccc(OCc4cn(-c5ccc(Br)cc5)nn4)cc3n(CC(C)C)c12,15.1%
19,CC(C)(C)c1nc2c(s1)c1nc(N)ncc1c1ccc(NS(=O)(=O)c3c(F)cccc3F)c(F)c12,4.03% (active)

row,Compound,growth
1,Cc1c(Cl)cccc1NC(=O)c1sc2nc3c(cc2c1N)CCCCCC3,-12% (active)
2,COc1ccc(-c2[nH]c3ccccc3c2C=C(C#N)C#N)cc1,-8.28% (active)
3,COc1ccc(-c2nnc(N3CCN(C(=O)CN4CCN(c5ccccc5)CC4)CC3)nc2-c2ccc(OC)cc2)cc1,17.5%
4,Sc1cccc2cccnc12,24.4%
5,COc1ccc2nc(-c3ccc(Cl)cc3)cc(-c3nnc(SC/C(=N/O)c4ccccc4)o3)c2c1,31.5%
6,C=C(C)[C@@H]1CC[C@]2(C(=O)NCCCO)CC[C@]3(C)[C@H](CC[C@@H]4[C@@]5(C)CCCNC(C)(C)[C@@H]5CC[C@]43C)[C@@H]12,-62.6% (active)
7,C=C1C(=O)O[C@H]2[C@H]1CC/C(COC(=O)NCC(=O)Nc1ccc(OC)c(C(N)=O)c1O)=C\CC[C@@]1(C)O[C@@H]21,10.8%
8,COc1ccc2nc3c(n2c1)C(=O)C(=O)c1ccccc1-3,42.7%
9,COc1ccc(C(C)c2cc(OC)c(OC)c(OC)c2)cc1 (configuration not stated),-15.2% (active)
10,COc1cc(NCC(=O)Nc2cc(Nc3cccc(C(F)(F)F)c3)ncn2)c(Cl)c(OC)c1Cl,104%
11,O=C1Nc2ccccc2C12C=C(c1ccccc1)Nc1c2c(-c2ccccc2)nn1-c1ccccc1 (configuration not stated),80.8%
12,CN(C)C1=NCCN1,111%
13,COc1cc(N=Nc2cc(S(=O)(=O)O)cc3cc(S(=O)(=O)O)cc(O)c23)c(C)cc1N=Nc1c(S(=O)(=O)O)cc2cc(Nc3ccccc3)ccc2c1O,129%
14,O=C1NN(c2ccccc2)C(c2ccc(Cl)cc2)N2CCC[C@H]12 (some centres not stated),108%
15,COc1cc(C(=O)Nc2cc(O)c(C/C=C(\C)CCC=C(C)C)c(O)c2)cc2c1O[C@]1(C)CC[C@@H](O)C(C)(C)[C@H]1C2,-22.2% (active)
16,COC(=O)CCc1cc(O)c2c(c1)[C@@H](C(=O)OC)[C@H](c1ccc(O)c(O)c1)O2,104%
17,Cc1nc2sc(C(=O)Nc3ccccc3Cl)c(N)c2cc1C(C)O (configuration not stated),60.2%
18,NS(=O)(=O)c1ccc(C2C3=C(CCCC3=O)OC3=C2C(=O)c2ccccc2C3=O)cc1 (configuration not stated),-80.3% (active)
